# Source: PubChem BioAssay (The Scripps Research Institute Molecular Screening Center)
# Shown are actives, neighbours in structure and some others; about 3.5% of the full set was active somewhere.
# TEAD-YAP inh: TEAD-YAP interaction inhibition; HEK-TIYL cells, TEAD-Gal4/YAP UAS-luciferase luminescence; inhibition, % at 9.12 µM; 640,000 tested, 1.4% active; in the data active = inhibition above about 32%;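 note: 0% = median of test compound wells and 100% = reference inhibitor wells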
# FBW7 act: human FBW7 E3 ligase activation, primary screen. Q969H0. AlphaScreen FBW7–phospho-cyclin E peptide binding, activator screen. normalized activity (activation), % at 26.1 µM. 650,000 tested, 0.13% active; in the data active = normalized activity above about 1.9%;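 note: purified mutant Fbw7 with reduced substrate affinity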
# GPR151 activ: activators of human GPR151. Q8TDV0. PathHunter beta-arrestin GPR151 cells, luminescence. activation, % at 11.2 µM. 650,000 tested, 1% active; in the data active = activation above about 4.9%;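 note: 0% = median of compound wells and 100% = cells with positive control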
# Target sequence (Q8TDV0 whole entry, looked up): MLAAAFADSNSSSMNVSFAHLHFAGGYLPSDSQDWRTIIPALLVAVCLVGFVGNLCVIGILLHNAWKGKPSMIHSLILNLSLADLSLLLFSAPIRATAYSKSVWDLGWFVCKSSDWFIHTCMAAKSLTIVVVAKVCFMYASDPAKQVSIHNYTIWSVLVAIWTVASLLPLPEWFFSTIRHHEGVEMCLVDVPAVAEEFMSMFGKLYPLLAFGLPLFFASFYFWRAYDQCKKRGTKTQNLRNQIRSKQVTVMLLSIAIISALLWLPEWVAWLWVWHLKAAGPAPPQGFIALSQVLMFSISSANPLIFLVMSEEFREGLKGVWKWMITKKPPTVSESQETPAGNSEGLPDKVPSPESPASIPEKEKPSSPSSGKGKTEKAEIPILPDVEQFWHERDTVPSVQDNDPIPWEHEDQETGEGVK
# MITF inh: inhibitors of human MITF. O75030. AlphaScreen MITF homodimerization, bead proximity signal. inhibition, % at 2.6 µM. 650,000 tested, 0.91% active; in the data active = inhibition above about 50%;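 note: 0% = vehicle wells with protein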
# Numbers without * were called inactive.
SMILES,TEAD-YAP inh,FBW7 act,GPR151 activ,MITF inh
COc1cc([N+](=O)[O-])ccc1-c1ccc(C(=O)Nc2cc(Cl)cc(Cl)c2)o1,3.6,0.0,-0.9,-3.5
NS(=O)(=O)c1ccc(NC(=S)Nc2ccc(F)cc2)cc1,1.1,0.0,-1.2,9.2
C/C(=C\COc1ccc2ccc(=O)oc2c1)CC/C=C(\C)CCC(=O)C(C)(C)O,9.8,0.1,0.0,6.0
COc1ccccc1CCN1C(=O)CCC1CCNCc1ccccc1 (configuration not stated),-5.1,0.0,-1.8,-6.7
COC(=O)c1ccc(C2Oc3ccc(Cl)cc3C3CC(c4cccc(OC)c4)=NN32)cc1 (configuration not stated),-0.8,-0.1,1.7,9.9
CCN(CC)c1nc(-c2ccc(C(C)(C)C)cc2)nc2ccccc12,57.9*,-0.1,-1.5,4.8
CC(C)c1ccc(-c2csc(NC(=O)c3cc(Cl)cc(Cl)c3)n2)cc1,-0.1,0.0,-1.1,-9.2
COc1ccc(C(=O)Nc2nc3c(s2)CCCC3)c(OC)c1,94.8*,-0.2,-10.0,4.2
CCOC(=O)Cn1cc(/C=C2/C(=O)N(c3cccc(C(=O)O)c3)N=C2C)c2ccccc21,-2.6,0.1,0.7,51.0*
COc1ccc(C(=O)Nc2sc3c(c2C(=O)Nc2ccccc2)CCC3)cc1[N+](=O)[O-],10.2,0.0,0.9,3.6
CC1=NN(c2cc(C)cc(C)c2)C(=O)C1,2.9,0.2,-0.4,7.5
Cc1nnc(NC(=O)CN2CCOCC2)s1,-5.5,-0.2,1.3,-7.7
COc1ccc(CN(C)CCN(C)C)cc1OC,-7.1,0.4,-0.3,15.7
COc1cccc(CN2CCN(S(=O)(=O)c3cccc([N+](=O)[O-])c3)CC2)c1,2.4,-0.2,-1.1,12.0
C[C@H]1NC(=O)[C@H]2CN(Cc3ccccc3Cl)CCN2C1=O,-6.1,0.5,0.3,12.5
CCCNC(=O)c1cc(Nc2cccc(N(C)C)c2)nc2ccccc12,3.6,-0.1,-1.6,-6.8
CCC(=O)N1CCCc2ccc(NC(=O)NCc3cccc4ccccc34)cc21,-7.0,14.4*,1.2,7.5
CSC1SC[C@H]2C(=O)N(C)[C@@H](C(C)C)C(=O)OC[C@@H](NC(=O)c3cnc4ccccc4n3)C(=O)N[C@@H](C)C(=O)N(C)[C@H]1C(=O)N(C)[C@@H](C(C)C)C(=O)OC[C@@H](NC(=O)c1cnc3ccccc3n1)C(=O)N[C@@H](C)C(=O)N2C (some centres not stated),95.7*,0.1,1.2,-6.3
CN(Cc1ccccc1)C(=O)CSc1nc2cc(C(=O)NCC3CCCO3)ccc2c(=O)n1Cc1ccco1 (configuration not stated),37.7*,0.0,1.1,-5.2
COc1ccc(-c2cc(O)cc(O)c2)cc1,33.9*,0.2,0.3,-11.6
Nc1ccc(-c2nc3cc(N)ccc3o2)cc1,49.3*,0.3,-4.4,7.2
Cc1cc2nc3s/c(=C/c4ccc(N5CCN(C)CC5)c([N+](=O)[O-])c4)c(=O)n3c2cc1C,37.7*,0.0,-1.7,-6.0
Cc1ccc(C(=O)Nc2ccc(OCC(=O)O)cc2)cc1,37.0*,-0.1,0.0,7.8
Cc1ccccc1-n1c(=S)sc2c(=O)n(-c3ccccc3)c(SCC(=O)NC3CCCCC3)nc21,-1.2,0.5,-1.2,2.2
O=C1C=C(NCc2ccccc2)c2ccccc2C1=O,50.7*,-0.4,-0.5,11.9
SMILES,TEAD-YAP inh,FBW7 act,GPR151 activ,MITF inh
Cc1ccc(C(=O)COC(=O)c2cc(C)nc3ccccc23)cc1,0.7,0.5,-0.7,-8.0
CCOC(=O)c1ccccc1NC(=O)CN1CCN(Cc2nc3ccccc3[nH]2)CC1,4.5,-0.3,0.1,0.4
Cc1ccc2nc(C)c(C(=O)NC(C)C)n2c1,2.5,1.9*,-0.7,21.8
Cc1ccc(NC(=O)C2C3C=CC4(O3)C2C(=O)N(CCC2=CCCCC2)C4C(=O)NC2CCCCC2)cc1 (configuration not stated),-8.1,0.3,-0.3,-3.5
O=C(CCl)NCC1(c2ccccc2)CCCC1,57.5*,1.6,0.2,7.1
COc1cc(OC)cc(C(=O)c2c(N)sc3c2CCC(C)C3)c1 (configuration not stated),53.9*,-0.3,1.2,-5.2
c1ccc(CNc2nc(Nc3cccnc3)nc3c2ncn3-c2ccsc2)cc1,31.6,-0.1,-0.1,12.1
COc1ccccc1N1CCN(C2CCCN(C(=O)C3CCCCC3)C2)CC1 (configuration not stated),-0.9,0.1,0.1,8.0
CC(=O)N[C@@H](Cc1cccc(C)c1)c1nc2ncc(-c3ccncc3)cc2[nH]1,46.0*,-0.2,-0.8,-3.8
Cc1ccc2oc(-c3cccc(N)c3C)nc2c1,43.2*,-0.2,-10.3,-2.8
O=C(COc1ccc(Cl)cc1[N+](=O)[O-])Nc1ccccc1,33.7*,-0.2,-1.4,-5.8
CCOc1c(OC)cccc1C1C(C#N)=C(N)Oc2n[nH]c(-c3ccccn3)c21 (configuration not stated),-3.0,-0.8,1.7,11.8
CC1CN(C(=O)c2ccccc2C(=O)Nc2ccc3nc(SCC(=O)NC4CCCCC4)sc3c2)CC(C)O1 (configuration not stated),-3.9,0.1,1.9,7.9
CCN1CCCC1CNC(=O)c1nn(-c2ccc(OC)cc2OC)c(=O)c2ccccc12 (configuration not stated),7.3,-0.1,1.0,4.4
O=C1C(C=Nc2ccc(F)cc2)=C(O)c2ccccc21,11.8,0.0,-1.6,3.8
CC(=O)Oc1ccccc1C(=O)Nc1cccc(C(F)(F)F)c1,65.0*,0.1,-0.6,20.3
CCCOc1ccc(S(=O)(=O)NCc2ccncc2)c2ccccc12,32.4*,0.0,-0.1,15.7
Cc1ccc(CN2CCN(c3ccccn3)CC2)cc1,6.5,0.6,-0.1,43.9
Nc1cccc2c1C(=O)N(c1ccc3ccccc3c1)C2=O,-54.4,2.4*,0.2,1.1
O=C(NCCc1ccccc1)C1(S(=O)(=O)c2ccc(Cl)cc2)CC1,3.2,2.0*,0.0,-23.5
Cc1ccc(-c2n[nH]c3c2C(c2ccccc2F)N(c2ccccc2)C3=O)cc1 (configuration not stated),47.8*,-0.1,1.7,3.8
COC(=O)CNS(=O)(=O)Nc1ccc(-c2nc3ccc(C)cc3s2)cc1,67.4*,-0.1,-5.5,8.8
CS/C(=C\[N+](=O)[O-])Nc1ccc(C(C)(C)C)cc1,54.6*,-0.1,-0.8,-13.7
COCCOC(=O)C1=C(C)NC2=C(C(=O)CC(c3ccccc3)C2)C1c1ccc(OCc2ccccc2)cc1 (configuration not stated),-9.8,3.4*,-0.4,8.6
NC(=O)c1nn2c(c1Br)NC(c1ccccc1)CC2C(F)(F)F (configuration not stated),2.4,0.2,-1.0,-10.7
SMILES,TEAD-YAP inh,FBW7 act,GPR151 activ,MITF inh
COc1ccc(C(=O)O/N=C(\N)c2ccc(OC)c(OC)c2)c(OC)c1,-23.9,0.0,0.2,1.2
C=CCNc1nc(Nc2ccc(OC(F)(F)F)cc2)nc(OCC(F)(F)F)n1,-7.3,0.1,-0.7,9.8
O=C(NCCCO)c1ccc(OC2CCN(CCc3ccccc3)CC2)cc1,5.2,0.0,-0.1,-1.9
c1ccc(-c2cnc(N3CCC4(CC3)OCCO4)nc2)cc1,70.4*,0.0,-11.0,2.3
N#Cc1ccc(-c2ccc(OC3CCNCC3)cc2)cc1,-41.6,0.2,0.0,18.2
Cc1ccc(C2=NN(S(C)(=O)=O)C(c3cc4cc5c(cc4nc3Cl)OCO5)C2)cc1 (configuration not stated),4.0,0.1,1.1,19.5
CCOc1cc(C=C2C(=O)NC(=S)NC2=O)ccc1OCC(=O)O,2.1,0.0,-0.1,70.5*
COc1cc(NC(=O)c2ccc3nc(-c4ccc(C(=O)N5CCN(C)CC5)cc4)sc3c2)cc(OC)c1OC,51.6*,0.0,-0.4,13.3
Cc1ccc(Nc2nc(-c3ccc(C)cc3)nc3ccccc23)cc1,6.5,0.1,-2.4,11.6
Cc1cc(C)c(CN2CCC3(CCC(CNC(=O)c4ccn(C)n4)O3)CC2)cc1C (configuration not stated),0.5,0.1,1.2,-10.1
O=C(CCc1ccccc1)Nc1ccc(C(=O)N2CCCCC2)cc1,3.0,0.0,0.3,-15.5
COc1cc(NC(=O)CSc2nc3ccc(OC)cc3[nH]2)cc(OC)c1,10.6,0.3,1.8,12.6
CC(=O)c1cccc(-c2nc(NCc3nc4ccccc4[nH]3)c3ncn(-c4ccsc4)c3n2)c1,68.7*,1.6,-1.0,7.1
COc1ccc(OCCCNCCO)cc1,40.5*,-0.1,-0.9,3.4
